Counter-ions that a name gives are not always drawn. ± gives the standard deviation of the averaged measurements.
Columns and labels:
Details in all cases: concentration: 10 µM; 24 h
HCC1569 [1] = assay: cell number relative to DMSO (% of DMSO); higher = more cells (less growth inhibition / toxicity)
Method in brief: (§1)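 For HCC1569 and TDF cells, compounds at 10 µM were applied for 24 h at 37 °C in triplicate in 384-well plates. Cells were fixed in 3.7% formaldehyde, stained for H1.0 and with DAPI, and imaged at ×10 over six fields per well. The endpoint, H1.0 nuclear intensity or cell number, is shown as percent of the plate control using the median of replicates. Positional effects were smoothed for HCC1569 only.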

TDF [2] = assay: as above
Method in brief: as §1

TDF [3] = assay: H1.0 immunofluorescence intensity relative to DMSO (% of DMSO); higher = stronger H1.0 induction, active = 120 or more
Method in brief: as §1

HCC1569 [4] = assay: H1.0 immunofluorescence intensity relative to DMSO (% of DMSO); higher = stronger H1.0 induction, active = 140 or more
Method in brief: as §1
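Throughout, for H1.0 immunofluorescence intensity relative to DMSO: TDF is a line of transformed human dermal fibroblasts of mesenchymal origin.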
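Throughout, for cell number relative to DMSO: TDF denotes transformed human dermal fibroblasts of mesenchymal origin.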

| Compound | cell number (HCC1569 [1]) | cell number (TDF [2]) | H1.0 immunofluorescence intensity (TDF [3]) | H1.0 immunofluorescence intensity (HCC1569 [4]) |
| --- | --- | --- | --- | --- |
| OC(Cn1cncn1)(Cn1cncn1)c1ccc(F)cc1F [Fluconazole] | 102 | 100 | 93.8 (inactive) | 106 (inactive) |
| CCC(C)C(=O)OC1CC(C)C=C2C=CC(C)C(CCC3CC(O)CC(=O)O3)C21 (stereo unspecified) [Lovastatin] | 99.4 | 80.8 | 119 (inactive) | 106 (inactive) |
| CC(=O)c1ccc2c(c1)[C@H](NC(=O)c1ccc(F)c(Cl)c1)[C@H](O)C(C)(C)O2 | 97.4 | 98 | 104 (inactive) | 99.5 (inactive) |
| O=c1cc(O)cc(C=Cc2ccc(O)c(O)c2)o1 [Hispidin] | 97.3 | 94.8 | 97 (inactive) | 108 (inactive) |
| CCCc1nc2c(C)cc(-c3nc4ccccc4n3C)cc2n1Cc1ccc(-c2ccccc2C(=O)O)cc1 [Telmisartan] | 99.7 | 97.5 | 101 (inactive) | 97.2 (inactive) |
| Cc1nc(-c2ccccc2)c(-c2ccncc2)o1 | 99.2 | 116 | 94.1 (inactive) | 103 (inactive) |
| CC(=O)Oc1cc(C(C)C)c(OCCN(C)C)cc1C.Cl [Moxisylyte hydrochloride] | 105 | 104 | 91.4 (inactive) | 94.4 (inactive) |
| O=C(O)c1cc(=O)c2c(Cl)cc(Cl)cc2[nH]1 [5,7-Dichlorokynurenic acid] | 102 | 98.6 | 95.2 (inactive) | 95.9 (inactive) |
| CC(C)(C)NCC(O)COc1nsnc1N1CCOCC1 (stereo not drawn) [S(-)-Timolol maleate] | 97.5 | 104 | 93 (inactive) | 110 (inactive) |
| O=C1NC(=O)C(c2ccccc2[N+](=O)[O-])=C1Nc1ccc(O)c(Cl)c1 | 96.8 | 107 | 97.8 (inactive) | 111 (inactive) |
| COc1ccc(C2CNC(=O)C2)cc1OC1CCCC1 (stereo unspecified) [Rolipram] | 101 ± 1.8 | 108 ± 4.6 | 91.5 (inactive) | 110 (inactive) |
| Cc1ccccc1CNc1ncnc2c1ncn2C1OC(CO)C(O)C1O (stereo unspecified) [Metrifudil] | 97 | 94.5 | 93.7 (inactive) | 91.4 (inactive) |
| CN1CCN(c2ccc3c(c2)NC(=C2C(=O)N=c4cccc(F)c4=C2N)N3)CC1 | 81.3 | 72.6 | 93.5 (inactive) | 149 (active) |
| CC(CN1CCC(Cc2ccccc2)CC1)C(O)c1ccc(O)cc1.Cl (stereo unspecified) [Ro 25-6981 hydrochloride] | 105 | 101 | 86.4 (inactive) | 96.6 (inactive) |
| O=C(NNC(=O)c1ccc(CNS(=O)(=O)c2ccc(F)c(Cl)c2)cc1)c1ccccc1 | 103 | 113 | 95.9 (inactive) | 105 (inactive) |
| Cl.Cl.Cl.Cl.NCCCNCCCCNCCCN [Spermine tetrahydrochloride] | 102 | 104 | 92.3 (inactive) | 86.7 (inactive) |
| Cc1oc(-c2ccccc2)nc1CCC(=O)c1ccc(CC2SC(=O)[N-]C2=O)cc1.[Na+] (stereo unspecified) | 103 | 106 | 96.4 (inactive) | 102 (inactive) |
| CN1CCC(=C2c3ccccc3C=Cc3ccccc32)CC1.Cl [Cyproheptadine hydrochloride] | 98 | 97.3 | 111 (inactive) | 120 (inactive) |
| CC1C(NC(=O)C(=NOC(C)(C)C(=O)O)c2csc(N)n2)C(=O)N1S(=O)(=O)O (stereo unspecified) [Aztreonam] | 105 | 105 | 93.1 (inactive) | 103 (inactive) |
| COc1ccc(/C=C\c2cc(OC)c(OC)c(OC)c2)cc1OP(=O)([O-])[O-].[Na+].[Na+] | 57.8 | 10.1 | 197 (active) | 140 (inactive) |
| COc1cc2c(cc1OC)C1C(C)c3ccc(OC)c(OC)c3CN1CC2 (stereo unspecified) [Corydaline] | 96.9 | 106 | 94.4 (inactive) | 84.2 (inactive) |
| Oc1ccccc1O [Pyrocatechol] | 73.6 | 87.2 | 93.7 (inactive) | 117 (inactive) |
| CCCCCCCCCCCCCCCCCC(=O)NCC(COP(=O)([O-])OCC[N+](C)(C)C)OC (racemic) [rac-2-Methoxy-3-octadecanamido-1-propylphosphocholine] | 101 | 84.5 | 95.2 (inactive) | 101 (inactive) |
| CN(Cc1ccc(C(C)(C)C)cc1)Cc1cccc2ccccc12 [Butenafine] | 101 | 92.9 | 104 (inactive) | 100 (inactive) |
